# Measured values published in article PMC11062922 (Nature Chemical Biology, 2023).
# Columns and labels:
# BMPR1B = conditions: read-out: apparent Kd; compound concentrations:100 nM and 1000 nM (sheet 'Lestaurtinib' of Supplementary Table 1),run:Lestaurtinib_02496_R2,Plate:MR013; n = 1
# CSNK2A1;CSNK2A3 = conditions: read-out: apparent Kd; compound concentrations:100 nM and 1000 nM (sheet 'Lestaurtinib' of Supplementary Table 1),run:Lestaurtinib_02422_R1,Plate:MR006; n = 1
# EPHA4 = conditions: read-out: apparent Kd; compound concentrations:100 nM and 1000 nM (sheet 'Lestaurtinib' of Supplementary Table 1),run:Lestaurtinib_02487_R1,Plate:MR012; n = 1
# EPHB1 = conditions: read-out: apparent Kd; compound concentrations:100 nM and 1000 nM (sheet 'Lestaurtinib' of Supplementary Table 1),run:Lestaurtinib_02487_R1,Plate:MR012; n = 1
# EPHB3 = conditions: read-out: apparent Kd; compound concentrations:100 nM and 1000 nM (sheet 'Lestaurtinib' of Supplementary Table 1),run:Lestaurtinib_02487_R1,Plate:MR012; n = 1
# EPHB4 = conditions: read-out: apparent Kd; compound concentrations:100 nM and 1000 nM (sheet 'Lestaurtinib' of Supplementary Table 1),run:Lestaurtinib_02487_R1,Plate:MR012; n = 1
# FGFR1 = conditions: read-out: apparent Kd; compound concentrations:100 nM and 1000 nM (sheet 'Lestaurtinib' of Supplementary Table 1),run:Lestaurtinib_02487_R1,Plate:MR012; n = 1
# GRK6 = conditions: read-out: apparent Kd; compound concentrations:100 nM and 1000 nM (sheet 'Lestaurtinib' of Supplementary Table 1),run:Lestaurtinib_02339_R2,Plate:MR001; n = 1
# GSK3A = conditions: read-out: apparent Kd; compound concentrations:100 nM and 1000 nM (sheet 'Lestaurtinib' of Supplementary Table 1),run:Lestaurtinib_02487_R1,Plate:MR012; n = 1
# GSK3B = conditions: read-out: apparent Kd; compound concentrations:100 nM and 1000 nM (sheet 'Lestaurtinib' of Supplementary Table 1),run:Lestaurtinib_02487_R1,Plate:MR012; n = 1
# HSP90B1 = conditions: read-out: apparent Kd; compound concentrations:100 nM and 1000 nM (sheet 'Lestaurtinib' of Supplementary Table 1),run:Lestaurtinib_02606_R3,Plate:MR019; n = 1
# LCK = conditions: read-out: apparent Kd; compound concentrations:100 nM and 1000 nM (sheet 'Lestaurtinib' of Supplementary Table 1),run:Lestaurtinib_02487_R1,Plate:MR012; n = 1
# LYN = conditions: read-out: apparent Kd; compound concentrations:100 nM and 1000 nM (sheet 'Lestaurtinib' of Supplementary Table 1),run:Lestaurtinib_02487_R1,Plate:MR012; n = 1
# MAP4K3 = conditions: read-out: apparent Kd; compound concentrations:100 nM and 1000 nM (sheet 'Lestaurtinib' of Supplementary Table 1),run:Lestaurtinib_03172_R3,Plate:MR031; n = 1
# MERTK = conditions: read-out: apparent Kd; compound concentrations:100 nM and 1000 nM (sheet 'Lestaurtinib' of Supplementary Table 1),run:Lestaurtinib_02766_R2,Plate:MR027; n = 1
# MET = conditions: read-out: apparent Kd; compound concentrations:100 nM and 1000 nM (sheet 'Lestaurtinib' of Supplementary Table 1),run:Lestaurtinib_02724_R1,Plate:MR021; n = 1
# PRKACG = conditions: read-out: apparent Kd; compound concentrations:100 nM and 1000 nM (sheet 'Lestaurtinib' of Supplementary Table 1),run:Lestaurtinib_02422_R1,Plate:MR006; n = 1
# PRKAR2A = conditions: read-out: apparent Kd; compound concentrations:100 nM and 1000 nM (sheet 'Lestaurtinib' of Supplementary Table 1),run:Lestaurtinib_02364_R2,Plate:MR002; n = 1
# PRKDC = conditions: read-out: apparent Kd; compound concentrations:100 nM and 1000 nM (sheet 'Lestaurtinib' of Supplementary Table 1),run:Lestaurtinib_02422_R1,Plate:MR006; n = 1
# RPS6KB1 = conditions: read-out: apparent Kd; compound concentrations:100 nM and 1000 nM (sheet 'Lestaurtinib' of Supplementary Table 1),run:Lestaurtinib_02766_R3,Plate:MR027; n = 1
substance,measurement,setting,value
Lestaurtinib,potency estimated from few doses,BMPR1B,737 nM
same,potency estimated from few doses,CSNK2A1;CSNK2A3,1810 nM
same,potency estimated from few doses,EPHA4,268 nM
same,potency estimated from few doses,EPHB1,403 nM
same,potency estimated from few doses,EPHB3,780 nM
same,potency estimated from few doses,EPHB4,207 nM
same,potency estimated from few doses,FGFR1,1150 nM
same,potency estimated from few doses,GRK6,2090 nM
same,potency estimated from few doses,GSK3A,175 nM
same,potency estimated from few doses,GSK3B,295 nM
same,potency estimated from few doses,HSP90B1,979 nM
same,potency estimated from few doses,LCK,550 nM
same,potency estimated from few doses,LYN,808 nM
same,potency estimated from few doses,MAP4K3,2110 nM
same,potency estimated from few doses,MERTK,1410 nM
same,potency estimated from few doses,MET,2150 nM
same,potency estimated from few doses,PRKACG,769 nM
same,potency estimated from few doses,PRKAR2A,979 nM
same,potency estimated from few doses,PRKDC,1210 nM
same,potency estimated from few doses,RPS6KB1,1570 nM
